Here are results for seven molecules from PubChem BioAssay (Tox21).

Test [1] can be described thus: A CellTox Green Cytotoxicity Assay to monitor cytotoxicity in HEK293 cells - 32 hour (AID 1224881). Further: nearly all actives have a fitted effect of over 40% in size. Further: potency means the concentration at half of the fitted maximal effect. The method in brief: (§1)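 Nonlytic real-time cytotoxicity: HEK293 + CellTox Green reagent plated, 5 h preincubation, pintool compound addition (23 nL in DMSO), 37 C for 40 h, fluorescence measured at successive time points.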
A short description of test [2]: A CellTox Green Cytotoxicity Assay to monitor cytotoxicity in HepG2 cells - 0 hour (AID 1224882). Further: nearly all actives have a fitted effect of over 35% in size. The method in brief: (§2)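 Read-out is fluorescence of a cyanine dye excluded from live cells that stains DNA of dead HepG2 cells, with signal proportional to cytotoxicity. Plates were read at 0, 8, 16, 24, 32 and 40 h after compound addition.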
Test [3] can be described thus: A CellTox Green Cytotoxicity Assay to monitor cytotoxicity in HepG2 cells - 32 hour (AID 1224883). Further: nearly all actives have a fitted effect of over 50% in size. Further: potency means the concentration at half of the fitted maximal effect. Summed up:
as §2

Test [4] in a line: A CellTox Green Cytotoxicity Assay to monitor cytotoxicity in HEK293 cells - 8 hour (AID 1224884). Further: nearly all actives have a fitted effect of over 35% in size. Further: potency means the concentration at half of the fitted maximal effect. The method in brief:
as §1

Test [5] is described as follows: qHTS RealTime-Glo MT Cell Viability Assay in HepG2 cells - 16 hour (AID 1224885). Further: nearly all actives have a fitted effect of over 50% in size. Further: potency means the concentration at half of the fitted maximal effect. The method in brief: (§3)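 Real-time, nonlytic viability: 600 HepG2 cells/well mixed with NanoLuc enzyme plus prosubstrate; 5 h settle, compound (DMSO) added by pintool; luminescence monitored over 40 h at 37 C.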
Test [6] is described as follows: qHTS RealTime-Glo MT Cell Viability Assay in HEK293 cells - 24 hour (AID 1224886). Further: nearly all actives have a fitted effect of over 50% in size. Further: potency means the concentration at half of the fitted maximal effect. Summed up: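 Cells + reagent dispensed (600 cells/well, HEK293) → 5 h at 37 C/5% CO2 → 23 nL compound in DMSO pinned → 40 h at 37 C → luminescence read at 0, 8, 16, 24, 32, 40 h.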
Test [7] can be described thus: qHTS RealTime-Glo MT Cell Viability Assay in HEK293 cells - 8 hour (AID 1224887). Further: nearly all actives have a fitted effect of over 50% in size. Further: potency means the concentration at half of the fitted maximal effect. The method in brief: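 Cells were seeded together with NanoLuc luciferase and a prosubstrate that viable cells reduce to a luciferase substrate. After a 5 h incubation at 37 C/5% CO2, compounds were added and luminescence was measured repeatedly during 40 h of treatment.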
A general note: In qHTS, concentration-response curves come from the screen itself.

Test [8] in a line: A CellTox Green Cytotoxicity Assay to monitor cytotoxicity in HEK293 cells - 16 hour (AID 1224888). Further: nearly all actives have a fitted effect of over 35% in size. Further: potency means the concentration at half of the fitted maximal effect. The method in brief: as §1
The nature of test [9]: qHTS RealTime-Glo MT Cell Viability Assay in HepG2 cells - 0 hour (AID 1224889). Further: nearly all actives have a fitted effect of over 50% in size. The method in brief: as §3
A short description of test [10]: A CellTox Green Cytotoxicity Assay to monitor cytotoxicity in HepG2 cells - 8 hour (AID 1224890). Further: nearly all actives have a fitted effect of over 45% in size. Further: potency means the concentration at half of the fitted maximal effect. Summed up: as §2
A short description of test [11]: qHTS assay to identify small molecule antagonists of the estrogen receptor alpha (ER-alpha) signaling pathway using the BG1 cell line in the presence of 0.1 nM 17-beta-estradiol - cell viability counter screen (AID 1259241). Further: nearly all actives have a fitted effect of over 40% in size. The method in brief: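 Following 5 days in phenol red-free medium with charcoal-stripped serum, VM7Luc4E2 cells received test compounds alongside 0.1 nM 17beta-estradiol (final) at 37C for 22 hr. Live cells were then quantified via protease-substrate fluorescence.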

The nature of test [12]: qHTS assay to identify small molecule antagonists of the androgen receptor (AR) signaling pathway using the MDA cell line in the presence of 0.5 nM R1881 - cell viability counter screen (AID 1259242). Further: nearly all actives have a fitted effect of over 45% in size. Further: potency means the concentration at half of the fitted maximal effect. The method in brief: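 Counter screen for cytotoxicity run in the same wells as the AR antagonist reporter screen: MDA-kb2 cells were treated 16 hr with test compounds and 0.5 nM R1881, then live-cell protease activity was measured by fluorescence.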

Test [13] has as its target Estrogen receptor (Homo sapiens) (UniProt P03372). The test can be described thus: qHTS assay to identify small molecule antagonists of the estrogen receptor alpha (ER-alpha) signaling pathway using the BG1 cell line in the presence of 0.1 nM 17-beta-estradiol (AID 1259244). Further: nearly all actives have a fitted effect of over 50% in size. The method in brief:
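Cells: VM7Luc4E2, endogenous ER-alpha, 4x ERE-luc stable. Pre-culture 5 d, phenol red-free, charcoal-stripped FBS. Plated 24 h, compound + E2 0.1 nM final, 22 h 37C/5% CO2. Readout ONE-Glo luminescence.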

Test [14] in a line: qHTS assay to identify small molecule phospholipidosis (PLD) inducers (AID 1259344; active means well fitted curve in the direction sought with a large enough effect; an effect the other way counts as inactive or inconclusive). Summed up: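 Quantitative HTS in HepG2: compound plus LipidTOX Red dye for 24 h, paraformaldehyde fixation with Hoechst 33342, widefield high-content imaging; amiodarone as positive and DMSO as negative control.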
Test [15] in a line: qHTS assay to identify small molecule HDAC inhibitors (AID 1259364). Further: top concentration of the series differs between compounds; nearly all actives have a fitted effect of over 45% in size. The method in brief: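 Luminescence from a cell-permeant luminogenic class I/II HDAC substrate reports endogenous deacetylase activity in intact HCT-116 cells treated with compounds for 2 h.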
The nature of test [16]: qHTS assay to identify small molecule HDAC inhibitors - cell viability counter screen (AID 1259365). Summed up: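 HCT-116 wild-type, overnight attachment; 2hr drug exposure, 37C; CellTiter-Glo luminescent ATP readout after 30min RT.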
Test [17] can be described thus: qHTS assay to identify small molecule agonists of the sonic hedgehog signaling (Shh) pathway - cell viability counter screen (AID 1259366). Further: nearly all actives have a fitted effect of over 50% in size. Further: potency means the concentration at half of the fitted maximal effect. Summed up: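 Compounds in DMSO were pin-transferred onto 3T3 Gli1-Luc cells that had settled 4hr; plates then stood 24hr at 37C and 5% CO2. One hour before the end, CellTiter-Fluor was added and fluorescence recorded.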
Test [18] is described as follows: qHTS assay to identify small molecule antagonists of the sonic hedgehog signaling (Shh) pathway - cell viability counter screen (AID 1259367). Further: nearly all actives have a fitted effect of over 55% in size. Further: potency means the concentration at half of the fitted maximal effect. Summed up: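 Seed 3T3 Gli1-Luc cells at 2,000 per well; incubate 4 hr; add compound in DMSO, then conditioned medium; incubate at 37C with 5% CO2; add CellTiter-Fluor after 23 hr; read fluorescence 1 hr later.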
Test [19] can be described thus: qHTS assay to identify small molecule agonists of the sonic hedgehog signaling (Shh) pathway (AID 1259368; calls by dose curve;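 further: NIH/3T3-derived 3T3Gli1-Luc cells carrying a stable Gli1-driven firefly luciferase reporter; series mostly up to about 92 µM; nearly all actives have a fitted effect of over 15% in size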). Summed up: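 3T3Gli1-Luc (NIH/3T3 clone, stable Gli1-Luc); 4 hr pre-incubation, then cpd in DMSO 24 hr, 37 C/5% CO2; luciferase reagent 30 min RT; luminescence.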
The target of test [20] is Androgen receptor (Homo sapiens) (UniProt P10275). The test can be described thus: qHTS assay to identify small molecule antagonists of the androgen receptor (AR) signaling pathway using the MDA cell line in the presence of 0.5 nM R1881 (AID 1259243). Further: nearly all actives have a fitted effect of over 50% in size. Further: potency means the concentration at half of the fitted maximal effect. The method in brief:
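Luciferase luminescence is the read-out: compounds are tested for suppressing 0.5 nM R1881-driven MMTV reporter activity in MDA-kb2 cells after 16 hr at 37C.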

Values joined by “and” are separate entries in the source; they are usually repeats but may differ in a detail not shown here. Equal values may be shown once. Records with an inconclusive call do not appear. The source holds several records for some structures; these can differ, active in one and inactive in another. Active and inactive are the calls of the source. Unless noted, the call rests on the fitted dose curve; in most records, active means well fitted curve in the direction sought with a large enough effect in the repeat runs; inconclusive means weak or mixed curves; inactive means no such curve, though single readings can be large; an effect the other way counts as inactive or inconclusive.

Estrogen receptor (Homo sapiens), sequence (P03372 whole entry, looked up): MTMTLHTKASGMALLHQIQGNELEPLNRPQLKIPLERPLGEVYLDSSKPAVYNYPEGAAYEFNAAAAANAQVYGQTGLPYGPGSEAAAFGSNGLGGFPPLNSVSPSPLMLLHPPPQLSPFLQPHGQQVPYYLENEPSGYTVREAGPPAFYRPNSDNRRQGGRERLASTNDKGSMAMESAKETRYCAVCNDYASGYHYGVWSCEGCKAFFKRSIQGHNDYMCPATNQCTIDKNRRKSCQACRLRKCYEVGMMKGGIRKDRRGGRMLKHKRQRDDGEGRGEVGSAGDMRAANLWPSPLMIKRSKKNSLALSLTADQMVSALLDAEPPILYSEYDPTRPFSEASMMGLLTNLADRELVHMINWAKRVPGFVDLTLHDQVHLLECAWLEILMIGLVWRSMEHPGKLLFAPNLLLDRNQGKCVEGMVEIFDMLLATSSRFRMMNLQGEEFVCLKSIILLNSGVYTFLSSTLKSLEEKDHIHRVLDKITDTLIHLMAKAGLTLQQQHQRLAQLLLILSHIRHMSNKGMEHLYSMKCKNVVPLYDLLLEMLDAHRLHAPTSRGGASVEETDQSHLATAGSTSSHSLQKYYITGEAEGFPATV
Androgen receptor (Homo sapiens), sequence (P10275 whole entry, looked up): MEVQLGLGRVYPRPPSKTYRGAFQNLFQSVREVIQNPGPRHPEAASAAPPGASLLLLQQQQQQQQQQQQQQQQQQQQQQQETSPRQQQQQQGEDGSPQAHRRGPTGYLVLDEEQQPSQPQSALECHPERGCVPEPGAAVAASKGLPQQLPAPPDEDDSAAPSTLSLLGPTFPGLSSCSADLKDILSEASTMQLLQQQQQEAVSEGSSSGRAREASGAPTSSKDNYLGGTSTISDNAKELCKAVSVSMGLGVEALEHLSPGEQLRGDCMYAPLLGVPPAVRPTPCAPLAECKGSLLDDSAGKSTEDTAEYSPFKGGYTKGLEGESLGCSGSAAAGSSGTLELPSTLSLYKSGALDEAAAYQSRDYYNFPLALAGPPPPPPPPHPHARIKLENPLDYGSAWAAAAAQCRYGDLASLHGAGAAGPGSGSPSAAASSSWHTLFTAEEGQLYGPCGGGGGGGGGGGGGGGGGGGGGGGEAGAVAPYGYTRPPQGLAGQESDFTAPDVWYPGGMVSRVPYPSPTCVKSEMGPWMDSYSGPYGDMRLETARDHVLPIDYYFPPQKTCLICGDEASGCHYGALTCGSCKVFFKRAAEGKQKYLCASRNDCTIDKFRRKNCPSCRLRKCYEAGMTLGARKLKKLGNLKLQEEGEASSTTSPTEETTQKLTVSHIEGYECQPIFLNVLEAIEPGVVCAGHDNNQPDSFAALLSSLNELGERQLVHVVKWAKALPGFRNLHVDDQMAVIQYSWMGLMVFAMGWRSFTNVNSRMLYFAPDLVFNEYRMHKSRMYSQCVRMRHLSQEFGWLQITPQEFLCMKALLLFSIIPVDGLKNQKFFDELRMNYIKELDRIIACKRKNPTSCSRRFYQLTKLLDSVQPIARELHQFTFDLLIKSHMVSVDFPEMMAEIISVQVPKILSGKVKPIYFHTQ

Consider `CC(Cc1ccc(O)cc1)NCC(O)c1cc(O)cc(O)c1` (configuration not stated), for which the Potency result in test [1], in [2], in test [3], in [4], in [5] and in [6] was “inactive” in each case. In addition, the Potency result in [7], in test [8], in test [9], in test [10], in test [11] and in test [12] was “inactive” in each case. The Potency result in [13], in test [15], in test [16] and in [19] was “inactive” in each case. In addition, the call in test [14] was inactive. For the same molecule, the figures for the Potency in test [17] and in test [18] were 8.41 µM (active) and 10.6 µM (active), respectively.
For the molecule `Cc1c([N+](=O)[O-])c(C)c([N+](=O)[O-])c(C(C)(C)C)c1[N+](=O)[O-]`, the Potency entry in test [1], in test [2], in test [3], in [4], in test [5] and in test [6] was “inactive” in each case. Besides, the Potency entry in test [7], in test [8], in test [9], in test [10], in test [11] and in [12] was “inactive” each time. The Potency result in [13], in test [15], in [16], in test [18] and in test [19] was “inactive” each time.
On to `CCC1(CC)C(=O)N=C(O)NC1=O`, for which the Potency entry in [1], in [2], in test [3], in [4], in test [5] and in [6] was “inactive” in each case. Moreover, the Potency entry in test [7], in test [8], in test [9], in test [10], in [11] and in test [12] was “inactive” in each case. In addition, the Potency result in test [13], in [15], in test [16], in [17], in test [18] and in test [19] was “inactive” each time.
For `O=P(Cl)(Cl)Cl`, the Potency entry in [1], in [2], in [3], in test [4], in test [5] and in test [6] was “inactive” throughout. The Potency entry in test [7], in test [8], in test [9], in test [10], in [11] and in [12] was “inactive” in each case. The Potency entry in test [13], in [15], in test [18] and in [19] was “inactive” each time.
`OCC(Br)CBr` (configuration not stated): the Potency result in test [1], in [2], in [3], in test [4], in [5] and in test [6] was “inactive” each time. In addition, the Potency entry in test [7], in test [8], in [9], in [10], in test [11] and in test [12] was “inactive” each time. In addition, the Potency entry in test [13], in test [15], in [18] and in test [19] was “inactive” each time.
Consider `Cc1nn(-c2cc(NS(C)(=O)=O)c(Cl)cc2Cl)c(=O)n1C(F)F`, for which the Potency entry in [1], in test [2], in test [3], in [4], in [5] and in test [6] was “inactive” throughout. For the same molecule, the Potency result in test [7], in [8], in test [9], in [10], in [11] and in test [12] was “inactive” in each case. The Potency entry in test [20], in test [15], in [16], in test [17], in test [18] and in test [19] was “inactive” each time.
Consider `O=C1C2(Cl)C3(Cl)C4(Cl)C(Cl)(Cl)C5(Cl)C3(Cl)C1(Cl)C5(Cl)C24Cl` (configuration not stated), for which the Potency in [1] was 38.3 µM (active) and 52.6 µM (active); in test [3], 24.1 µM (active) and 41.8 µM (active); in [4], 34.1 µM (active) and 52.6 µM (active); in test [5], 48.2 µM (active) and 46.9 µM (active); in [6], 17.1 µM (active) and 41.8 µM (active); in test [7], 34.1 µM (active) and 46.9 µM (active). Also, the Potency in test [8] was 42.9 µM (active) and 52.6 µM (active); in test [10], 21.5 µM (active) and 41.8 µM (active); in [12], 60.1 µM (active); in test [20], “inactive and 65.7 µM (active)”; in test [17], 26.9 µM (active); in test [18], 37.9 µM (active) and 58.5 µM (active). The Potency result in test [2], in test [9], in test [11], in test [15], in [16] and in [19] was “inactive” in each case.
